# Measurements from PubChem BioAssay AID1159580 (chemical genetic matrix, 2015).
# Hit rate of the full screen: of about 5,500 compounds, about 2,000 (36%) were called active. Not shown: some 18% with an inconclusive outcome. This is one part of the list. Unmarked numbers belong to inactive results. No stated cut-off is given here; in the data, active means normalized growth mostly below about 0.91 (no sharp cut-off); inconclusive means no clear call, values can overlap the other calls; inactive means mostly above about 0.92.
# Experiment: chemical genetic growth profiling, strain panel (AID 1159580);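 further: tested at 20 µM; growth read once vehicle control cultures reached saturation at 30 °C; 1 = growth at the plate median or of vehicle wells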
# Conditions: growth OD
# [1] = S. cerevisiae deletion strains, locus YAL013W, strain DEP1, stronger effect = lower value
# [2] = S. cerevisiae deletion strains, locus YBR229C, strain ROT2, stronger effect = lower value
# [3] = S. cerevisiae deletion strains, locus YDL101C, strain DUN1, stronger effect = lower value
# [4] = S. cerevisiae deletion strains, locus YDL134C, strain PPH21, stronger effect = lower value
# [5] = S. cerevisiae deletion strains, locus YDR150W, strain NUM1, stronger effect = lower value
# [6] = S. cerevisiae deletion strains, locus YEL061C, strain CIN8, stronger effect = lower value
# [7] = S. cerevisiae deletion strains, locus YGR078C, strain PAC10, stronger effect = lower value
# [8] = S. cerevisiae deletion strains, locus YGR229C, strain SMI1, stronger effect = lower value
# [9] = S. cerevisiae deletion strains, locus YHR030C, strain SLT2, stronger effect = lower value
# [10] = S. cerevisiae deletion strains, locus YHR087W, strain rtc3, stronger effect = lower value
# [11] = S. cerevisiae deletion strains, locus YJL187C, strain SWE1, stronger effect = lower value
# [12] = S. cerevisiae deletion strains, locus YJR043C, strain POL32, stronger effect = lower value
# [13] = S. cerevisiae deletion strains, locus YJR075W, strain HOC1, stronger effect = lower value
# [14] = S. cerevisiae deletion strains, locus YLR039C, strain RIC1, stronger effect = lower value
# [15] = S. cerevisiae deletion strains, locus YLR058C, strain SHM2 (second series), stronger effect = lower value
# [16] = S. cerevisiae deletion strains, locus YLR085C, strain ARP6, stronger effect = lower value
# [17] = S. cerevisiae deletion strains, locus YLR262C, strain YPT6, stronger effect = lower value
# [18] = S. cerevisiae deletion strains, locus YML094W, strain GIM5, stronger effect = lower value
# [19] = S. cerevisiae deletion strains, locus YMR219W, strain ESC1, stronger effect = lower value
# [20] = S. cerevisiae deletion strains, locus YMR263W, strain SAP30, stronger effect = lower value
# [21] = S. cerevisiae deletion strains, locus YNL153C, strain GIM3, stronger effect = lower value
# [22] = S. cerevisiae deletion strains, locus YNL298W, strain CLA4 (second series), stronger effect = lower value
# [23] = S. cerevisiae deletion strains, locus YNL322C, strain KRE1, stronger effect = lower value
# [24] = S. cerevisiae deletion strains, locus YNR030W, strain Alg12, stronger effect = lower value
# [25] = S. cerevisiae deletion strains, locus YOL006C, strain TOP1, stronger effect = lower value
# [26] = S. cerevisiae deletion strains, locus YPL055C, strain LGE1, stronger effect = lower value
# [27] = S. cerevisiae deletion strains, locus YPL241C, strain CIN2, stronger effect = lower value
# [28] = S. cerevisiae deletion strains, locus YPR135W, strain CTF4, stronger effect = lower value
# [29] = S. cerevisiae deletion strains, locus YKL190W, strain CNB1, stronger effect = lower value
smiles,measurement,setting,value
COc1ccccc1NC(=O)NCCSCc1ccccc1Cl,normalized growth,[1],0.979
same,normalized growth,[2],0.981
same,normalized growth,[3],1.03
same,normalized growth,[4],0.978
same,normalized growth,[5],0.968
same,normalized growth,[6],0.983
same,normalized growth,[7],0.993
same,normalized growth,[8],0.984
same,normalized growth,[9],0.877
same,normalized growth,[10],0.976
same,normalized growth,[11],1.01
same,normalized growth,[12],1.01
same,normalized growth,[13],1.01
same,normalized growth,[14],0.887
same,normalized growth,[15],1
same,normalized growth,[16],1.07
same,normalized growth,[17],0.931
same,normalized growth,[18],0.963
same,normalized growth,[19],0.988
same,normalized growth,[20],1.01
same,normalized growth,[21],1.01
same,normalized growth,[22],0.974
same,normalized growth,[23],0.985
same,normalized growth,[24],0.971
same,normalized growth,[25],0.954
same,normalized growth,[26],0.927
same,normalized growth,[27],1.04
same,normalized growth,[28],0.88
same,normalized growth,"S. cerevisiae strains, strain wild type, stronger effect = lower value",0.978
Cc1cc(C)c(CSCCNC(=O)Nc2ccc(F)cc2F)c(C)c1,normalized growth,[1],1.02
same,normalized growth,[2],1.01
same,normalized growth,"S. cerevisiae deletion strains, locus YCL061C, strain MRC1, stronger effect = lower value",1.03
same,normalized growth,[3],1.03
same,normalized growth,[4],1.01
same,normalized growth,[5],0.942
same,normalized growth,[6],1.01
same,normalized growth,[7],1.03
same,normalized growth,[8],1.02
same,normalized growth,[9],1.08
same,normalized growth,[10],1.02
same,normalized growth,[11],1.03
same,normalized growth,[12],1.02
same,normalized growth,[13],1.03
same,normalized growth,[29],1.02
same,normalized growth,[14],1.05
same,normalized growth,[15],1.02
same,normalized growth,[16],1.28 [resistant] (active)
same,normalized growth,[17],1.03
same,normalized growth,[18],1.04
same,normalized growth,[19],1.01
same,normalized growth,[20],0.937
same,normalized growth,"S. cerevisiae deletion strains, locus YMR307W, strain GAS1, stronger effect = lower value",1.29
same,normalized growth,[21],1.01
same,normalized growth,[22],1.03
same,normalized growth,[23],1.02
same,normalized growth,[24],1.04
same,normalized growth,[25],1.18
same,normalized growth,[26],0.908
same,normalized growth,[27],1.13
same,normalized growth,[28],1.11
CSc1nsc(SC)c1C(=O)NC(=O)Nc1ccc(F)cc1F,normalized growth,[1],1.01
same,normalized growth,[2],1.01
same,normalized growth,[3],1.04
same,normalized growth,[5],1.04
same,normalized growth,[6],1.01
same,normalized growth,[7],1.01
same,normalized growth,[8],1.02
same,normalized growth,[9],1.1
same,normalized growth,[10],1.02
same,normalized growth,[12],1.01
same,normalized growth,[13],1.01
same,normalized growth,[29],1.02
same,normalized growth,[14],1.03
same,normalized growth,[15],1
same,normalized growth,[16],1.02
same,normalized growth,[17],1
same,normalized growth,[18],1.08
same,normalized growth,[19],1
same,normalized growth,[20],0.993
same,normalized growth,[21],1.01
same,normalized growth,[22],1.04
same,normalized growth,[23],1.02
same,normalized growth,[24],1.03
same,normalized growth,[26],1.08
same,normalized growth,[27],1.07
same,normalized growth,[28],1.07
